# From paper PMC7862700, “An all-to-all approach to the identification of sequence-specific readers for epigenetic DNA modifications on cytosine”
# Tests used:
# Assay in all cases: DAPPL (digital affinity profiling via proximity ligation, sequencing); 10 mM Tris-HCl pH 7.5, 50 mM NaCl, 1 mM DTT, 4% glycerol, room temperature, 30 min; GST-TFs on glutathione beads, 16-mer random dsDNA library, 0.1% formaldehyde crosslink after washing; high values mean tight binding
# Conditions in all cases: protein: recombinant; tags: N-terminal GST; dsDNA, one strand shown
# FLI1 = target: T1, FLI1 (Homo sapiens, UniProt Q01543 1-452)
# T1 sequence: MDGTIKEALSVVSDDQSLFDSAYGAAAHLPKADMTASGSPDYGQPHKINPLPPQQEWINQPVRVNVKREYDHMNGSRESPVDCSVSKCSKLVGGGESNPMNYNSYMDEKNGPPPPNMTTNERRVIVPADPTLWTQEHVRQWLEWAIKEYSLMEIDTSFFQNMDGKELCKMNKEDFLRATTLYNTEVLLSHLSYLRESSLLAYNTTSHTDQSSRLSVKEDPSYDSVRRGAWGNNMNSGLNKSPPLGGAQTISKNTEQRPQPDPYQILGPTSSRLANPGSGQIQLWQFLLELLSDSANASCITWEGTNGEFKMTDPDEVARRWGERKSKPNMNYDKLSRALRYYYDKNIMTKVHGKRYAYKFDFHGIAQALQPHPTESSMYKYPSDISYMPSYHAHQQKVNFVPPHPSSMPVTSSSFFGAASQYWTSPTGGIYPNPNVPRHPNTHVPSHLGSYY
# Outline: (§1)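 After expression in yeast as GST fusions, human transcription factors were bound to glutathione beads, DNA-barcoded and mixed with a tag-only sample. The pools were incubated with 200 nmole of a 16-mer random double-stranded DNA library in Tris/NaCl/DTT/glycerol buffer (30 min, room temperature), washed and crosslinked with 0.1% formaldehyde. Proximity ligation with BsaI/T4 ligase ran for 1 h at 37 °C, before PCR amplification and sequencing on an Illumina NextSeq500. Binding signal is a hexamer's read frequency for a factor divided by its frequency for the tag-only sample.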
# ELK1 = target: T2, ELK1 (Homo sapiens, UniProt P19419 1-428)
# T2 sequence: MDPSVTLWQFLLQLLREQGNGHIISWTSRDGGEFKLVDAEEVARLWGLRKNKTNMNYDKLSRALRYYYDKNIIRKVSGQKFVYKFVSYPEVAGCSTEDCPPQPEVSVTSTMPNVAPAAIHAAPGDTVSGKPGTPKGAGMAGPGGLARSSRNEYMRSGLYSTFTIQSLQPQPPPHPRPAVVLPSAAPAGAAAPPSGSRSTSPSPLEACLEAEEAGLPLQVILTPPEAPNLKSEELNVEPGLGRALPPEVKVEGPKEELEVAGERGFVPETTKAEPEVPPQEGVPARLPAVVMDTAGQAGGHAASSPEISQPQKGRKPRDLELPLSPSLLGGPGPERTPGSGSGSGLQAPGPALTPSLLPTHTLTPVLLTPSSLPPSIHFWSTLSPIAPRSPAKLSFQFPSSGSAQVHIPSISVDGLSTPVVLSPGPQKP
# Outline: as §1
# GABPA = target: T3, GABPA (Homo sapiens, UniProt Q06546 1-454)
# T3 sequence: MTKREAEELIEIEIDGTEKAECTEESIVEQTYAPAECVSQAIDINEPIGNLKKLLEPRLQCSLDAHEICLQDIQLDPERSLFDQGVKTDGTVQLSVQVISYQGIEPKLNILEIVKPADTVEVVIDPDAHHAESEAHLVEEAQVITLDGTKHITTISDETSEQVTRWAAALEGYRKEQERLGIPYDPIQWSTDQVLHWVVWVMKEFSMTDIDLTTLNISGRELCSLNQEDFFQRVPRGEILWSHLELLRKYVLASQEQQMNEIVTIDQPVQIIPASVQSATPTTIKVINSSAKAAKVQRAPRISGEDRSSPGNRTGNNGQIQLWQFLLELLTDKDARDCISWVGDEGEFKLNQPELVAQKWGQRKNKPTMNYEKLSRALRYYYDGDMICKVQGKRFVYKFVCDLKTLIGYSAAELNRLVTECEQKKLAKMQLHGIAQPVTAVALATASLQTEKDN
# Outline: as §1
# ERG = target: T4, ERG (Homo sapiens, UniProt P11308 1-479)
# T4 sequence: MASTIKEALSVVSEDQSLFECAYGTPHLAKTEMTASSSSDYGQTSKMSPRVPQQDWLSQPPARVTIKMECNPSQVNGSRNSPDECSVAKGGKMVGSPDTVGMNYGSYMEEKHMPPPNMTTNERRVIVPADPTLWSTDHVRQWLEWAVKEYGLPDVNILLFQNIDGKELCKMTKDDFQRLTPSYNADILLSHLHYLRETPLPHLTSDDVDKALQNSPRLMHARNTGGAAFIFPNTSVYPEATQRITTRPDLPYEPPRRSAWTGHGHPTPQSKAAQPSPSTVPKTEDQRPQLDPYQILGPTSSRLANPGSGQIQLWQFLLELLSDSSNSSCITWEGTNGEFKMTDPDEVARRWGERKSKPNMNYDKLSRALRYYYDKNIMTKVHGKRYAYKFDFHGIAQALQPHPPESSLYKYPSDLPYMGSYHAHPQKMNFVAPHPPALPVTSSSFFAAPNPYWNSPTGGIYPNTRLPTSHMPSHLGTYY
# Outline: as §1
# ELF1 = ELF1 (Homo sapiens, UniProt P32519 1-619)
# Chain of ELF1 (P32519 whole entry): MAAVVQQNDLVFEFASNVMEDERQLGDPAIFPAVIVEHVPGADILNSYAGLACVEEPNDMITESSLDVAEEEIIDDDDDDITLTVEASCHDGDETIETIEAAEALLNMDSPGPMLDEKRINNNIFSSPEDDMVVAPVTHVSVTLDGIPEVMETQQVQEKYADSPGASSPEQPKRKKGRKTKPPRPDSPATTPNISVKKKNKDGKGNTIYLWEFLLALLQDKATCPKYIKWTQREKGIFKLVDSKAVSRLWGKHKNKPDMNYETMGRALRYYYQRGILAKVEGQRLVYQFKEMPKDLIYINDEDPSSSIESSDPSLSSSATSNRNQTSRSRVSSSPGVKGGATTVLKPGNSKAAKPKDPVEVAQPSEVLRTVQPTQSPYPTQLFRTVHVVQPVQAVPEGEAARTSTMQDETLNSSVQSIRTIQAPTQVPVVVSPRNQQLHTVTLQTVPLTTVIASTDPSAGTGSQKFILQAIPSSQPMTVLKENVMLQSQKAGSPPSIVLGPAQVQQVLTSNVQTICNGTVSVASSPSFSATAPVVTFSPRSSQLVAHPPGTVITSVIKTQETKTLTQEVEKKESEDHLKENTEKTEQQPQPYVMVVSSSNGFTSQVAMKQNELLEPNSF
# Outline: as §1
# EHF = target: T5, EHF (Homo sapiens, UniProt Q9NZC4 1-300)
# T5 sequence: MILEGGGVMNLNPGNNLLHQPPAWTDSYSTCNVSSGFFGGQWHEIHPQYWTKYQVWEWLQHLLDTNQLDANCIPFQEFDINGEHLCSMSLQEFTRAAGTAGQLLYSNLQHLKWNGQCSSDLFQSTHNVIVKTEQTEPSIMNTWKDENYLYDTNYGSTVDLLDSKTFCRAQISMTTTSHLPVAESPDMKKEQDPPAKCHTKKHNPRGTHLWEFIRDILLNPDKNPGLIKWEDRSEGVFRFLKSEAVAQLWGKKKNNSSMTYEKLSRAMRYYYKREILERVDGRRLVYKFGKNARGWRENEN
# Outline: as §1
# SPI1 = SPI1 (Homo sapiens, UniProt P17947 1-270)
# Outline: as §1
# SPIB = SPIB (Homo sapiens, UniProt Q01892 1-262)
# Chain of SPIB (Q01892 whole entry): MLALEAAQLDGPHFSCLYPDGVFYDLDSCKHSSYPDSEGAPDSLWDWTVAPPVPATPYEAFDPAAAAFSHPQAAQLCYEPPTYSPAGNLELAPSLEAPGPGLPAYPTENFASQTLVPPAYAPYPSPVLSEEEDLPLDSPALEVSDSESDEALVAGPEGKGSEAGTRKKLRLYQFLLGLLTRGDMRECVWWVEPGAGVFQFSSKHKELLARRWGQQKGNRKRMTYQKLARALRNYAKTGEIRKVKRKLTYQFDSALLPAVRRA
# Outline: as §1
# ELK3 = target: T6, ELK3 (Homo sapiens, UniProt P41970 1-407)
# T6 sequence: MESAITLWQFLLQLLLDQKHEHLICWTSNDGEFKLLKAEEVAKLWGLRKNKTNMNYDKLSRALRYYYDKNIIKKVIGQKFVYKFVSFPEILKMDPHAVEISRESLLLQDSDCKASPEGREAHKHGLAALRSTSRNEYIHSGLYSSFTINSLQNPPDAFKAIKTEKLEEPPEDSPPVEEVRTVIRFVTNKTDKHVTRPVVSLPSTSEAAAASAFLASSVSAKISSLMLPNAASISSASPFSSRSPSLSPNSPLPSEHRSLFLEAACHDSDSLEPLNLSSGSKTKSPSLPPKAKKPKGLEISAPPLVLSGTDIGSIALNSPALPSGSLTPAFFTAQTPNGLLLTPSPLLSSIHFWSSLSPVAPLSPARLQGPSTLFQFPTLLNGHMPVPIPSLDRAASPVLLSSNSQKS
# Outline: as §1
sequence,measurement,setting,value
ATTTAG,binding signal,FLI1,"1.13 fold enrichment (6-mer frequency, TF over GST control)"
same,binding signal,ELK1,"1.07 fold enrichment (6-mer frequency, TF over GST control)"
same,binding signal,GABPA,"1.27 fold enrichment (6-mer frequency, TF over GST control)"
same,binding signal,ERG,"1.02 fold enrichment (6-mer frequency, TF over GST control)"
same,binding signal,ELF1,"1.15 fold enrichment (6-mer frequency, TF over GST control)"
same,binding signal,EHF,"1.14 fold enrichment (6-mer frequency, TF over GST control)"
same,binding signal,SPI1,"1.11 fold enrichment (6-mer frequency, TF over GST control)"
same,binding signal,SPIB,"1.16 fold enrichment (6-mer frequency, TF over GST control)"
same,binding signal,ELK3,"1.09 fold enrichment (6-mer frequency, TF over GST control)"
